Bioassay records deposited in PubChem BioAssay by National Center for Advancing Translational Sciences (NCATS).
Pf Dd2 growth: blocks in vitro growth of P. falciparum Dd2; P. falciparum Dd2 growth, SYBR Green, 72 h; actives 4.3% (n = 120,000); Potency, µM (highest dose often 28.9 µM), most hits filed as inhibitors; AID 1347417; active = well fitted inhibition curve with a large enough effect; also: nearly all actives have a fitted effect of over 65% in size
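Readout: SYBR Green fluorescence, 485 nm excitation, 535 nm emission, after ~16 h lysis at 37C. Before that, Dd2-infected red cells (2.5% hematocrit) grew 72 h with compound, 29 uM top final concentration.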
Of the large screens only hits and unclear results are named; the others gave an inactive call; ! = not active in a repeat. This excerpt belongs to a sample that is enriched for hits.

CCC(=O)N1CCCCCCn2c(nnc2-c2ccc(F)cc2)CC1	none
CCn1c(=O)c2c(cc(C)n2C)n(CC(=O)Nc2ccccc2F)c1=O	none
C#C[C@H]1CN2CC[C@H]1C[C@@H]2CNC(=O)c1ccc2c(c1)OCO2	none
CCc1cn(C[C@H](NC2CCOCC2)C(=O)O)c(=O)[nH]c1=O	none
N#Cc1ccccc1CN1CCCC(c2nc(-c3cccnc3)no2)CCNC(=O)CC1 (stereo not drawn)	none
Cc1ccc2c(c1)N1C(=O)OC[C@@H]1CCN(Cc1cccc(Cl)c1)C2	none
COc1ccccc1OCc1cc(C(=O)NCC2COCCO2)n[nH]1 (stereo not drawn)	none
Cc1ccc2oc(C(=O)Nc3ccc(S(=O)(=O)N4CCCC(C)C4)cc3)cc(=O)c2c1 (stereo not drawn)	none
Cc1ccc(N2CCN(C(=O)C[C@H]3NC(=O)c4ccccc4NC3=O)CC2)c(C)c1	none
Cc1cc2nc3n(c(=O)c2n1CC(=O)Nc1ccc(F)c(Cl)c1)CCCCC3	none
O=C(Cc1ccccc1)N1CCC2(CC1)CC(N(Cc1ccccc1)C1CC1)CCO2 (stereo not drawn)	none
COc1cccc(CCNC(=O)c2c(C)noc2-c2ccc3c(c2)OCO3)c1	none
Cc1nc2ncccn2c1C(=O)N1CCC(c2nccn2CC(N)=O)CC1	none
Cc1c(C(=O)Nc2ccccc2Cl)oc2ccc(S(=O)(=O)N3CCCCCC3)cc12	none
CCCN1C(=O)Cc2ccccc2C1C(=O)NCc1ccc(F)cc1F (stereo not drawn)	none
O=C1CCCN1CCCN1C(=O)[C@H]2CN(Cc3ccccc3)C[C@H]2C1=O	none
Cc1ccc(-c2cn3c(n2)CO[C@@H](CNCc2ccc(S(C)(=O)=O)cc2)C3)cc1	none
COc1cccc(CN2CC(Oc3ccccc3C(=O)NC3CC3)C2)n1	Pf Dd2 growth 4µM
c1cc(-c2cc(-c3ccc4cn[nH]c4c3)cn3cncc23)ccn1	none
CC(=O)Nc1cccc(C(=O)NCCn2ccn3nc(-c4ccc(C)cc4C)cc3c2=O)c1	Pf Dd2 growth 5.6µM
CC(C)C(=O)N1CCCC2(CNS(=O)(=O)c3cccnc3O2)C1 (stereo not drawn)	none
N#Cc1ccccc1CN1CCCCCCNC(=O)[C@@H]2C[C@@H](C(=O)N3CCc4ccccc4C3)C[C@@H]21	Pf Dd2 growth 3.16µM
CN1CC2(CCCN(Cc3cc4ccccc4n(C)c3=O)C2)OC1=O (stereo not drawn)	none
Cc1ncsc1C(=O)N1CCc2c(n(Cc3cccnc3)n(CCc3ccccc3)c2=O)C1	none
CC(=O)NCC(=O)N1Cc2ccccc2CC2(CCN(CC3CCCCC3)C2)C1 (stereo not drawn)	none
O=c1oc2c3c(ccc2c2ccccc12)OCN(Cc1ccccc1Cl)C3	Pf Dd2 growth 5.6µM
CCCC(=O)N1Cc2ccccc2NC(=O)C12CCNC2 (stereo not drawn)	none
O=C(NCCc1ccncc1)C1CN(C(=O)c2ccc(F)c(F)c2)CC12CCOCC2 (stereo not drawn)	none
CCOC(=O)c1cc(-c2ccccc2)n(CCC(=O)NCCc2cccc(C)c2)c1C	none
COC(=O)[C@@H](C)NC(=O)[C@H]1CN(C(=O)c2cccnc2)CCN1C(C)=O	none
COc1ccc2nc(C[C@@H]3C[C@@H](C(C)C)[C@H](CNC(=O)CCCC(=O)O)C=C3C)[nH]c2c1	none
O=C(Nc1ccc(F)cc1)N[C@H]1[C@H](O)[C@@H](N2CCOCC2)[C@@H]2OC[C@H]1O2	none
COc1cccc(CN2C[C@@H](CO)[C@H](NC(=O)C3CCC3)C2)n1	none
Cc1nccc(-c2ccccc2)c1C(=O)N(C)Cc1csc(C(C)C)n1	none
Cc1nn(C)c2ncnc(NCCc3c[nH]c(=O)[nH]c3=O)c12	none
COc1cccc(N2CCN(C(=O)C3CC(=O)N(c4n[nH]c5cccc(F)c45)C3)CC2)c1 (stereo not drawn)	none
Cc1noc([C@@H]2CN(Cc3cccc(Cl)c3F)C[C@H]2CO)n1	none
COc1ccc(OC)c(CN2CC(Oc3ccccc3C(=O)NCc3ccccc3)C2)c1	Pf Dd2 growth 1.8µM
CCO[C@H]1CN(Cc2cnc(-c3ccccc3C)s2)C[C@@H]1O	none
Cc1noc([C@H]2CCN(S(=O)(=O)c3cn(C)cn3)C[C@H]2NC(=O)C2CC2)n1	none
CCOC(=O)C1CCN(c2cc3c(cc2NC(=O)c2ccccc2Cl)n(C)c(=O)n3C)CC1	Pf Dd2 growth 11µM
COc1ccc(-n2c(/C=C\c3ccccc3F)nc3ccccc3c2=O)cc1OC	none
CC(C)CC(=O)NCCC1CCN(C(=O)Nc2cc(F)cc(F)c2)CC1	none
C[S+](=O)([O-])N1Cc2ccccc2CC2(CCN(CC3CCCCC3)CC2)C1	none
O=[S+]1([O-])NCC2(CCN(Cc3cccnc3)CC2)Oc2ncccc21	none
COC(=O)CC(=O)CSc1nc2cc(C(=O)NCC(C)C)ccc2c(=O)n1CCc1ccccc1	Pf Dd2 growth 11µM
O=C(NC1CCCCC1)C1CN(C(=O)COc2ccc(F)cc2)CC12CCOCC2 (stereo not drawn)	none
O=C(c1csc(N2CCN(c3ccccc3)CC2)n1)N1CCCCCC1	none
C=CCNS(=O)(=O)c1ccc(C(=O)NC(C)c2ncnn2CCC)cc1 (stereo not drawn)	none
Clc1cccc(Nc2cnc3ccc(N4CCOCC4)nn23)c1	none
COC(=O)[C@@H](C)NC(=O)[C@H]1CN(C(=O)Nc2ccccc2)CCN1C(=O)NC(C)C	none
CC(C)(C)C1CCc2nc(NC(=O)COc3ccccc3[N+](=O)[O-])sc2C1 (stereo not drawn)	none
O=C1NC2(CCCN(Cc3ccc(C(F)(F)F)cc3)C2)COc2ccccc21 (stereo not drawn)	Pf Dd2 growth 11µM!
